Most compounds without a hit are left out; they make up all but 0.71% or so of the library.
hiPSC survival = enhancers of single-cell hiPSC survival, primary screen, ATPlite luminescence. survival enhancement, % at 20 µM. 100% = ROCK inhibitor wells, 0% = DMSO. hit rate 0.044% among 360,000; in the data active = survival enhancement above about 18%;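 also: cells exposed to compounds for 16 hours before the ATP read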
H9c2 TAG inh = inhibitors of triacylglycerol accumulation, primary screen, cell-based, uHTS, fluorescence, H9c2; H9c2 cells, Nile Red lipid (TAG) fluorescence; cells loaded with 200 µM oleic acid; inhibition, % at 12.5 µM; hit rate 0.66% among 230,000; AID 651582, 2012;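 active = pattern-corrected inhibition of lipid staining of at least 50% with the nuclear-stain viability signal not falling by more than 50%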;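 also: 0% = DMSO wells and 100% = triacsin C control wells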
MIN6 prolif-1 = inducers of MIN6 beta-cell proliferation, primary screen, ATP luminescence, uHTS | MIN6 cells proliferation, ATPlite luminescence, 48 h; cells starved in 0.2% serum; 100% = growth in 10% serum | AID 2380, 2010 | proliferation, % at 10 µM | hit rate 0.29% among 330,000;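 active = compounds whose signal lies at least 3.5 SD above the mean of all wells on their plate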;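 also: 0% = DMSO-treated cells in low-serum medium and 100% = 10% serum control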
MIN6 prolif-2 = inducers of beta-cell proliferation in MIN6, confirmation, MIN6 cells, mouse; shares compounds with MIN6 prolif-1; ATPlite luminescence, 48 h; cells kept in 0.2% serum; scaled between 0.2% and 10% serum; proliferation increase, % at 50 µM; 920 tested, under 10 active; AID 463095, 2010;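 active = proliferation increase above 40% at any of the four tested concentrations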
The depositor's hits bear a star; . = not tested or not shown.

SMILES | hiPSC survival | H9c2 TAG inh | MIN6 prolif-1 | MIN6 prolif-2
COc1ccc(CNC(=O)Nc2nc(C(N)c3ccccc3)cs2)cc1 (stereo unspecified) | 2 | -3 | . | .
CC(=O)c1sc(N/N=C/c2cccc(O)c2)nc1C | -1 | -2 | 1 | .
CCN(C(=O)CN1C(=O)NC2(CCCC2)C1=O)c1nc2c(C)cccc2s1 | -2 | -7 | . | .
CCc1nc(N)c(C#N)c(-c2ccco2)c1C | 0 | . | 7.1* | 4
O=S(=O)(c1ccc2c(c1)C(=NO)c1cc(S(=O)(=O)N3CCCCC3)ccc1-2)N1CCCCC1 | -3 | 159 | -6 | .
CC(C)(C)c1ccc(NC(=O)c2cc(C3CCCN(C(=O)CCc4ccccc4)C3)on2)cc1 (stereo unspecified) | -1 | 36 | . | .
CCN(CC)S(=O)(=O)c1cc(OC)c(Cl)cc1OC | -2 | . | 7.8* | -1
CCOc1ccc(C2=Nc3ccc(Br)cc3C(c3ccc(N4CCOCC4)cc3)=NN2)cc1 | 1 | . | 0 | .
CCC1CCCCN1C(=O)c1ccc(OC)c(OC2CCN(C(C)C)CC2)c1 (stereo unspecified) | 0 | . | -2 | .
COc1ccccc1N1CN(S(=O)(=O)c2ccc(C)cc2)c2nc3ccccc3nc21 | -1 | -9 | -1 | .
O=C1CCCC2=C1C1(CCCCC1)N=C(Nc1nc3ccccc3o1)N2 | 2 | 14 | -4 | .
COc1ccc(NC(=O)c2ccccc2NS(=O)(=O)c2ccc(C)cc2)c([N+](=O)[O-])c1 | 3 | . | 6.2* | -6
CC1(C(=O)NS(=O)(=O)c2ccc(Cl)cc2)CCN1C(=O)C1CC1 (stereo unspecified) | 2 | 6 | . | .
NCC1OC(n2cnc3c(N)ncnc32)CC1O (stereo unspecified) | 2 | -10 | . | .
Cn1c(=N)n(CC(=O)c2ccccc2)c2ccccc21 | 0 | 10 | -3 | .
Cc1c(N=Cc2cccs2)c(=O)n(-c2ccccc2)n1C | 0 | . | -2 | .
Cc1cccc(NC(=O)Cc2ccc(-c3ccccc3)cc2)n1 | 0 | 14 | -1 | .
COc1ccc(N2CC(C(=O)Nc3ccccc3C(=O)NCc3ccco3)CC2=O)cc1 (stereo unspecified) | 7 | -2 | -2 | .
COc1cc(/C=N/NC(=O)CCOc2ccccc2C)cc(Br)c1O | -2 | -2 | 7.3* | -4
COc1cccc(-c2cnc(C(O)c3ccc(Cl)cc3C)[nH]2)c1 (stereo unspecified) | 0 | -10 | . | .
O=C(NCCN1CCOCC1)c1cc2ccccc2[nH]1 | 1 | . | 8.2* | 0
CCOC(=O)Cn1c(=O)n(Cc2ccco2)c(=O)c2ccc(C(=O)NC3CCCC3)cc21 | 0 | -13 | 12* | -1
COc1ccc(NC(=O)c2cccc(NC(=O)c3ccccc3)c2)cc1 | 0 | . | -3 | .
Oc1ccc(C[C@H]2CN([C@@H](Cc3ccccc3)CN3CCC[C@@H]3CN3C(=S)NC[C@@H]3Cc3ccccc3)C(=S)N2CC2CCCCC2)cc1 | -2 | . | . | .
Cc1cc(F)cc(-c2cc(C(=O)NCc3ccccn3)[nH]n2)c1 | -2 | 12 | . | .
SMILES | hiPSC survival | H9c2 TAG inh | MIN6 prolif-1 | MIN6 prolif-2
NC(COCc1ccccc1)c1csc(Nc2ccc(C(=O)NCCO)cc2)n1 (stereo unspecified) | -2 | 146 | . | .
CC(=O)Nc1ccc(Oc2cnccn2)cc1 | -1 | . | 0.0* | 2
CC1CN(c2nc(N(C)c3ccccc3)nc(N)c2[N+](=O)[O-])CC(C)O1 (stereo unspecified) | 1 | . | 8.7* | -3
Cc1c(NC(=O)C(C)OC(=O)Cc2ccc(F)cc2)c(=O)n(-c2ccccc2)n1C (stereo unspecified) | 0 | 4 | 1 | .
CCCc1ccc2ccc3ccccc3c2n1 | -2 | . | . | .
COc1ccc(CN(C)C(=O)CCl)cc1 | -2 | 44 | . | .
Cc1cc(C)n(C(=O)COc2ccc([N+](=O)[O-])cc2)n1 | 0 | . | 5.3* | 4
CNC(=S)N/N=C/c1ccc(OCC(=O)Nc2c(C)cc(C)cc2C)c(OC)c1 | 1 | 10 | 0.0* | -1
Clc1ccc(-c2nc3c4ccccc4ccn3c2Cc2ccccc2)cc1 | 4 | 6 | . | .
NC(=O)c1ccc(C2SCC(=O)N2CCc2ccccc2)cc1 (stereo unspecified) | 0 | 2 | 0 | .
CCOc1ccc(/C=N/n2c(SC)nnc2-c2ccccc2)cc1OCC | -1 | 11 | 8.2* | -5
O=C(Nc1ccccc1N1CCCCC1)c1ncoc1-c1cccc(F)c1 | 0 | 30 | -5 | .
Cc1ccc2nc(-c3cccc(Br)c3)c(Cc3ccccn3)n2c1 | -2 | . | . | .
COc1cccc2c1c(NC(=O)Nc1ccc(F)cc1F)nn2C | 0 | -8 | 6.8* | -3
CCOC(=O)CSc1nc2cc(C(=O)NCC3CCCO3)ccc2c(=O)n1Cc1ccco1 (stereo unspecified) | 3 | . | -2 | .
O=C(c1cc([N+](=O)[O-])ccc1N1CCOCC1)N1CCN(S(=O)(=O)c2ccc(F)cc2)CC1 | 0 | -5 | 11* | 0
CCCC1NC(=O)c2cc3ccccc3cc2-n2c1nc1ccc(F)cc1c2=O (stereo unspecified) | 1 | 3 | . | .
CCc1nc2ccc(C(=O)Nc3cccc(NS(C)(=O)=O)c3)cn2c1N(C)CCN1CCOCC1 | -1 | -5 | . | .
CCOC(=O)C1CCCN(C(=O)c2ccc(F)c(C)c2)CC1 (stereo unspecified) | 1 | -22 | . | .
COc1cc(OC)cc(-c2c(C#Cc3ccsc3)c3cc(-c4cc(OC)c(OC)c(OC)c4)ccc3n2C)c1 | -3 | 31 | -4 | .
CC1CCCC(C)N1C(=O)c1cccc2c1-c1ccccc1/C2=N/O (stereo unspecified) | 4 | 10 | 5.5* | -6
CCN(CC)C(=O)C12CC3CC(CC(Cl)(C3)C1)C2 | -1 | . | 2 | .
O=C(c1ccccc1Br)N1CCN(c2ccc([N+](=O)[O-])c(N3CCOCC3)c2)CC1 | 4 | . | -2 | .
O=C(N/N=C/c1ccccn1)c1ccc2nc[nH]c2c1 | 0 | 3 | 7.8* | 1
COc1ccc(CN(C)CCCn2cnc3c(OCc4ccccc4)ncnc32)cc1 | 2 | -12 | . | .
SMILES | hiPSC survival | H9c2 TAG inh | MIN6 prolif-1 | MIN6 prolif-2
CN(C)c1ncc(CN2CCC(CO)(CCCc3ccccc3)CC2)s1 | -1 | 3 | 7.3* | -3
O=C(NCc1cccnc1)c1ccc(-c2ccc(F)c(F)c2)c2ccoc12 | -2 | -12 | . | .
CNc1cc(C)nc(-n2nc(C)cc2C)n1 | 1 | . | -2 | .
Cc1cccn2c(=O)c(/C=C(\C#N)C(N)=O)c(N3CCN(c4ccccc4)CC3)nc12 | 0 | . | 6.9* | -6
COC(=O)c1sccc1NC(=O)c1ccc(OC)cc1OC | -2 | . | 7.8* | -3
COc1ccc(C2C(C#N)=C(N)Oc3cc(N)ccc32)cc1 (stereo unspecified) | 0 | . | -4 | .
COc1ccc(NS(=O)(=O)c2ccc(C)cc2)c([N+](=O)[O-])c1 | -1 | 4 | -3 | .
CC1(C(=O)NCc2ccncc2)Cc2c(-c3cccc(C(F)(F)F)c3)ccnc2O1 (stereo unspecified) | 4 | 21 | . | .
CCc1nc2ccc(C(=O)Nc3cc(-c4ccccc4)ccc3OC)cn2c1N(C)Cc1nccs1 | -2 | 1 | . | .
Cc1cccnc1C(NC(=O)C1CCN(CCCOc2ccc(F)cc2)CC1)c1ccccc1 (stereo unspecified) | 1 | 18 | . | .
